The source made the active and inactive calls. The calls were made as follows: active = hit-call score of the fitted dose curve at least 0.9, where 1 is the maximum; inactive = score below 0.9.

Read-out in assay [1]: Transforming growth factor beta 1 (TGFb1), TGFB1 (gene 7040)
Kind of assay: BSK_KF3CT_TGFb1: BioMAP Diversity Plus: KF3CT Assay for Transforming growth factor beta 1 (TGFb1) Biomarker Activity (AID 2283072). As to conditions: primary human keratinocytes with fibroblasts; actives raise or lower the signal. In a few lines:
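KF3CT co-culture (keratinocytes + fibroblasts), 24 h exposure → TGF-b1 ELISA → bidirectional fit, DMSO = baseline. Parallel SRB total-protein staining (0.1% SRB, 10% TCA fixation, 560 nm) for cytotoxicity.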

Read-out in assay [2]: C-C motif chemokine 2 (Homo sapiens) (UniProt P13500)
In words: BSK_KF3CT_MCP1: BioMAP Diversity Plus: KF3CT Assay for Monocyte Chemoattractant Protein 1 (MCP1/CCL2) Biomarker Activity (AID 2283073). As to conditions: primary human keratinocytes with fibroblasts; actives raise or lower the signal. In a few lines: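 KF3CT skin co-culture (keratinocytes/foreskin fibroblasts), 24 h post-dose; MCP-1 by ELISA; gain/loss of signal fit bidirectionally vs DMSO baseline.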

Read-out in assay [3]: Matrix Metallopeptidase 9 (MMP9), MMP9 (gene 4318)
Kind of assay: BSK_KF3CT_MMP9: BioMAP Diversity Plus: KF3CT Assay for Matrix Metallopeptidase 9 (MMP9) Biomarker Activity (AID 2283074).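 As to AC50: MMP9 protein level quantified by ELISA in the co-culture.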 The conditions noted are these: primary human keratinocytes with fibroblasts; actives raise or lower the signal. In a few lines:
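ELISA read-out of MMP-9 at 24 h post-dosing in a co-culture of human skin keratinocytes and foreskin fibroblasts. Gain or loss of signal was fitted in both directions against DMSO.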

Read-out in assay [4]: urokinase plasminogen activator (uPA), PLAU (gene 5328)
In words: BSK_KF3CT_uPA: BioMAP Diversity Plus: KF3CT Assay for urokinase plasminogen activator (uPA) Biomarker Activity (AID 2283075). The conditions noted are these: primary human keratinocytes with fibroblasts; actives raise or lower the signal. An outline of the steps: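 Skin co-culture (keratinocytes + foreskin fibroblasts), human primary; 24 h post-dose; uPA by ELISA; gain/loss fit vs DMSO baseline.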

Read-out in assay [5]: CD40, CD40 (gene 958)
In words: BSK_LPS_CD40: BioMAP Diversity Plus: LPS Assay for CD40 Biomarker Activity (AID 2283076). As to conditions: primary human HUVEC with PBMC; actives raise or lower the signal. In a few lines: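 ELISA readout of CD40 in HUVEC/PBMC co-culture (BSK_LPS system), 24 h post-dosing; bidirectional curve fit, DMSO baseline; parallel SRB total-protein staining for cytotoxicity.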

Read-out in assay [6]: E-selectin (Homo sapiens) (UniProt P16581)
In words: BSK_LPS_Eselectin: BioMAP Diversity Plus: LPS Assay for Eselectin Biomarker Activity (AID 2283077). The conditions noted are these: primary human HUVEC with PBMC; actives raise or lower the signal. In a few lines:
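ELISA readout of E-selectin, 24 h post-dose, HUVEC + PBMC co-culture (LPS system). Gain or loss of signal vs DMSO baseline, bidirectional fit.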

The nature of assay [7]: BSK_LPS_SRB: Viability Assessment in the BioMAP Diversity Plus: LPS Assay (AID 2283079).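 Also: total protein by sulforhodamine B absorbance as a cytotoxicity measure; measured one day after compound addition.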 As to conditions: primary human HUVEC with PBMC. In a few lines:
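HUVEC + PBMC co-culture, LPS-stimulated; compound 24 h. 10% TCA fix, 0.1% SRB stain, A560. Bidirectional fit vs DMSO.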

Read-out in assay [8]: Interleukin-1 alpha (IL1a), IL1A (gene 3552)
In words: BSK_LPS_IL1a: BioMAP Diversity Plus: LPS Assay for Interleukin-1 alpha (IL1a) Biomarker Activity (AID 2283080). The conditions noted are these: primary human HUVEC with PBMC; actives raise or lower the signal. An outline of the steps: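 HUVEC/PBMC co-culture, LPS system; 24 h after dosing; IL-1a by ELISA; gain or loss of signal fitted bidirectionally vs DMSO baseline.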

Read-out in assay [9]: Monocyte Chemoattractant Protein-1 (MCP1), CCL2 (gene 6347)
In words: BSK_LPS_MCP1: BioMAP Diversity Plus: LPS Assay for Monocyte Chemoattractant Protein-1 (MCP1) Biomarker Activity (AID 2283081).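 As to AC50: secreted MCP-1 protein quantified by ELISA in culture supernatant.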 The conditions noted are these: primary human HUVEC with PBMC; actives raise or lower the signal. An outline of the steps: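 ELISA read-out of MCP-1 after 24 h chemical dosing of a human umbilical vein endothelial cell/peripheral blood mononuclear cell co-culture stimulated with LPS. Gain or loss of signal fitted relative to DMSO controls.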

The nature of assay [10]: BSK_LPS_PGE2: BioMAP Diversity Plus: LPS Assay for Prostaglandin E2 (PGE2) Biomarker Activity (AID 2283082).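 As to AC50: secreted prostaglandin E2 measured by ELISA in LPS-stimulated co-culture.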 As to conditions: primary human HUVEC with PBMC; actives raise or lower the signal. In a few lines:
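Compounds were added to the LPS co-culture of endothelium and PBMC, and PGE2 was measured by ELISA after 24 h. Responses in either direction were fitted with DMSO as baseline.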

Read-out in assay [11]: Macrophage colony-stimulating factor (MCSF), CSF1 (gene 1435)
Kind of assay: BSK_LPS_MCSF: BioMAP Diversity Plus: LPS Assay for Macrophage colony-stimulating factor (MCSF) Biomarker Activity (AID 2283083). The conditions noted are these: primary human HUVEC with PBMC; actives raise or lower the signal. An outline of the steps: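 HUVEC + PBMC co-culture (human primary), 24 h post-dose; M-CSF by ELISA; gain/loss of signal fitted bidirectionally vs DMSO baseline.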

Read-out in assay [12]: Tissue Factor, F3 (gene 2152)
In words: BSK_LPS_TissueFactor: BioMAP Diversity Plus: LPS Assay for Tissue Factor Biomarker Activity (AID 2283084). The conditions noted are these: primary human HUVEC with PBMC; actives raise or lower the signal. An outline of the steps:
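HUVEC/PBMC co-culture, LPS-activated; CD142 ELISA read 24 h post-dose; bidirectional curve fit vs DMSO negative control.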

Read-out in assay [13]: Tumor necrosis factor (Homo sapiens) (UniProt P01375)
In words: BSK_LPS_TNFa: BioMAP Diversity Plus: LPS Assay for Tumour Necrosis Factor alpha (TNFa) Biomarker Activity (AID 2283085).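 As to AC50: TNFa protein level quantified by ELISA in the co-culture.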 The conditions noted are these: primary human HUVEC with PBMC; actives raise or lower the signal. In a few lines: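 Cells (umbilical vein endothelium plus peripheral blood mononuclear cells) were dosed with chemical, incubated 24 h, then TNFa was quantified by ELISA; values derive from bidirectional fitting with DMSO as baseline.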

Read-out in assay [14]: Vascular cell adhesion molecule 1 (VCAM1), VCAM1 (gene 7412)
Kind of assay: BSK_LPS_VCAM1: BioMAP Diversity Plus: LPS Assay for Vascular cell adhesion molecule 1 (VCAM1) Biomarker Activity (AID 2283086). As to conditions: primary human HUVEC with PBMC; actives raise or lower the signal. In a few lines:
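Cells are dosed in an LPS-stimulated endothelial/mononuclear co-culture and, after 24 h, VCAM-1 is quantified by ELISA. Activity in either direction is fitted relative to the DMSO negative control.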

Read-out in assay [15]: CD38, CD38 (gene 952)
In words: BSK_SAg_CD38: BioMAP Diversity Plus: SAg Assay for CD38 Biomarker Activity (AID 2283087). As to conditions: primary human HUVEC with PBMC; actives raise or lower the signal. In a few lines:
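CD38 quantified by ELISA (fluorescence) in a superantigen-activated endothelial cell–PBMC co-culture at 24 h post-dose. Activity fitted in both directions relative to DMSO; parallel SRB and Alamar Blue cytotoxicity read-outs.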

Read-out in assay [16]: CD40, CD40 (gene 958)
In words: BSK_SAg_CD40: BioMAP Diversity Plus: SAg Assay for CD40 Biomarker Activity (AID 2283088). The conditions noted are these: primary human HUVEC with PBMC; actives raise or lower the signal. An outline of the steps: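 HUVEC/PBMC co-culture, 24 h post-dose; CD40 by ELISA, fluorescence intensity; bidirectional fit vs DMSO negative control.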

Read-out in assay [17]: CD69, CD69 (gene 969)
In words: BSK_SAg_CD69: BioMAP Diversity Plus: SAg Assay for CD69 Biomarker Activity (AID 2283089).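 As to AC50: cell surface CD69 protein quantified by ELISA with fluorescence detection.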 As to conditions: primary human HUVEC with PBMC; actives raise or lower the signal. An outline of the steps:
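HUVEC co-cultured with PBMC were dosed with chemical, and CD69 was measured by ELISA with fluorescence read-out 24 h later. Bidirectional curve fitting used DMSO as negative control and activity baseline.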

Read-out in assay [18]: Monocyte Chemoattractant Protein-1 (MCP1), CCL2 (gene 6347)
Kind of assay: BSK_SAg_MCP1: BioMAP Diversity Plus: SAg Assay for Monocyte Chemoattractant Protein-1 (MCP1) Biomarker Activity (AID 2283090). As to conditions: primary human HUVEC with PBMC; actives raise or lower the signal. In a few lines:
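Values derive from bidirectional fitting of ELISA-measured MCP1 against DMSO controls. Readings were taken 24 h after dosing human vascular endothelial cells co-cultured with peripheral blood mononuclear cells under superantigen stimulation.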

Read-out in assay [19]: E-selectin (Homo sapiens) (UniProt P16581)
Kind of assay: BSK_SAg_Eselectin: BioMAP Diversity Plus: SAg Assay for Eselectin Biomarker Activity (AID 2283091). The conditions noted are these: primary human HUVEC with PBMC; actives raise or lower the signal. In a few lines: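 E-selectin ELISA readout at 24 h post-dosing in human umbilical vein endothelial cell/PBMC co-culture; gain or loss of signal fitted relative to DMSO baseline.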

Sequence of Tumor necrosis factor (Homo sapiens) (P01375 whole entry, looked up): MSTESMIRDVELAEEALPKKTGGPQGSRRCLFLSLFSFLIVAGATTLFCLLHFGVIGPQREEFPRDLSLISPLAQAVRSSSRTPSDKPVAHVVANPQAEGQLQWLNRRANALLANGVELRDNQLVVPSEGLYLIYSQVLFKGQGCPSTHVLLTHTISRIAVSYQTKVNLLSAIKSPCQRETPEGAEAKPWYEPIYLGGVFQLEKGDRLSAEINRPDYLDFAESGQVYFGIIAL
Sequence of E-selectin (Homo sapiens) (P16581 whole entry, looked up): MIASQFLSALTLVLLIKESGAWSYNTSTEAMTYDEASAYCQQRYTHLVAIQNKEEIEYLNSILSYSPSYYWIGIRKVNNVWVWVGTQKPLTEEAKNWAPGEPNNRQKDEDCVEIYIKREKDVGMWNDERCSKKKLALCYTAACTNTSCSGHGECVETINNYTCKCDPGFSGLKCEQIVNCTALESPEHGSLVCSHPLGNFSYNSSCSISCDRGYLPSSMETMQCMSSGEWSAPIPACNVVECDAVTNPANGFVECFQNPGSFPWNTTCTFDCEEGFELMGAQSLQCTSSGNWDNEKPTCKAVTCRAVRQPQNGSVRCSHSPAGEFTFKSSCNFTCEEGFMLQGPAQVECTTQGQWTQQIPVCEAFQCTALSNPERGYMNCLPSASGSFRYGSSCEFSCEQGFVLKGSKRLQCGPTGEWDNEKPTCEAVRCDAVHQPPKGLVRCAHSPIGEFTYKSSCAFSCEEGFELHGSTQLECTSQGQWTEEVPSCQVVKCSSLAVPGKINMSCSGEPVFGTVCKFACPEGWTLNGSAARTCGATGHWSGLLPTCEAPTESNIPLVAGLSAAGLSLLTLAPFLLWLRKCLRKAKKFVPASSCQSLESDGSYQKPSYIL

Take `CCCCCCC(=O)O`: the result in assay [1], in assay [2], in assay [3], in assay [4], in assay [5] and in assay [6] was inactive. Moreover, the result in [7], in [8], in [9], in assay [10], in assay [11] and in assay [12] was inactive. Besides, the result in assay [13], in assay [14], in [15], in [16], in assay [17] and in assay [18] was inactive. In addition, in assay [19], the result was inactive.
`CCCCC(CC)COC(=O)CCCCC(=O)OCc1ccccc1` (stereo not given): the result in assay [1], in assay [2], in assay [3], in assay [4], in [5] and in assay [6] was inactive. Besides, the outcome in [7], in [8], in assay [9], in [10], in assay [11] and in assay [12] was inactive. Moreover, the result in [13], in assay [14], in assay [15], in [16], in assay [17] and in assay [18] was inactive. The outcome in assay [19] was inactive.
As to `Oc1cc2ccccc2c2ccccc12`, the concentration at half-maximal activity (AC50) in assay [1] is 6.02 µM (active); in assay [2] it was 6.26 µM (active); in assay [3] it was 5.66 µM (active); in assay [4] it was 7.13 µM (active); in [5] it was 5.93 µM (active); in assay [6], 11.1 µM (active). The AC50 was 12.1 µM (active) in assay [7]; 7.63 µM (active) in assay [8]; 11.1 µM (active) in [9]; 3.34 µM (active) in assay [10]; 7.85 µM (active) in assay [11]; 9.95 µM (active) in assay [12]. Besides, the AC50 is 11.6 µM (active) in assay [13]; 9.03 µM (active) in assay [14]; 10 µM (active) in assay [15]; 9.94 µM (active) in [16]; 8.99 µM (active) in [17]; 7.84 µM (active) in assay [18].
As to `CCCCOCCO`, the result in assay [1], in [2], in assay [3], in [4], in assay [5] and in [6] was inactive. In addition, the result in assay [7], in assay [8], in assay [9], in [10], in assay [11] and in [12] was inactive. Moreover, the outcome in assay [13], in assay [14], in [15], in [16], in [17] and in [18] was inactive. For the same compound, the outcome in assay [19] was inactive.

As usually defined, the AC50 is the midpoint of the concentration-response curve, whichever way the signal moves.

The values are drawn from PubChem BioAssay (EPA / NIEHS).
